Among the data in ChEMBL document CHEMBL3988442, “University of Dundee, Small-Polar-MMV Screening Library” (2021) are Percent Effect values, retold here.

Test [1] deals with T1, Aspartate--tRNA(Asp/Asn) ligase (Mycobacterium tuberculosis (strain ATCC 25618 / H37Rv)) (UniProt P9WFW3).
T1 sequence (whole entry): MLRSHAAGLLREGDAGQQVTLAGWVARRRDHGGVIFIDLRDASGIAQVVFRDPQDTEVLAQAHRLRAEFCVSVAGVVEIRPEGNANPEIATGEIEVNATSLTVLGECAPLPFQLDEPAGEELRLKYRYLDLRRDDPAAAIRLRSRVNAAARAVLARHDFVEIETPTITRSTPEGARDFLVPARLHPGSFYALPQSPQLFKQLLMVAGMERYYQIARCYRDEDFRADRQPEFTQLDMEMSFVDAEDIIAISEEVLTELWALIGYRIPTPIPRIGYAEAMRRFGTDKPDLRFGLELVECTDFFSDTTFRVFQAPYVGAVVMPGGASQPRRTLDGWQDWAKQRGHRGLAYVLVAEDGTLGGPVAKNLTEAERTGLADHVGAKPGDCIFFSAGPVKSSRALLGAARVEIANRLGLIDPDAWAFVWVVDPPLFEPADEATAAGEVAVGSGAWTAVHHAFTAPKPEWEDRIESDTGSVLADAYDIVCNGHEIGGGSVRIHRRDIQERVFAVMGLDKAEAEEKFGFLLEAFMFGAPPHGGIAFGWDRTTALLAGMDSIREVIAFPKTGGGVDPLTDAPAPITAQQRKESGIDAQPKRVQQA
The test can be described thus: Assay for Asp RNA synthetase-1 from Mycobacterium tuberculosis. The class given is functional. Set-up: scale not given: direction of the effect not stated beside the values. To be noted: 30 µM.

For test [2], the target named is Shiga toxin 2 (Escherichia coli O157:H7) (UniProt P09385+P09386). The test is described as follows: E. coli 0.157:H7 Shiga Toxin SOP - stx2 screening assay. The class given is functional. Set-up: scale not given: direction of the effect not stated beside the values. To be noted: 30 µM.

As for `Cc1n[nH]c(=O)c2c(NC(=O)CN3CCC(O)CC3)oc(C)c12`, the Percent Effect in test [1] was 1.28%; in test [2] it was -66.6%.
For `CCS(=O)(=O)CC(=O)NC(c1ccc(F)cc1)C1CCCC1` (stereo not given), in that order: -3.77% and -1.68%.
Taken in the same sequence, the figures for `CC(CNCc1ccncc1)Oc1ccccn1` (stereo not given) were -2.38% and -57%.
As to `Cc1noc(CN2CCN(CC(C)O)CC2)n1` (stereo not given), the results for the Percent Effect in test [1] and in test [2] were -2.18% and -6.53%, respectively.
For `Cc1ccc(C(=O)N2CCC3(CC2)CC(N2CCCC2)C3)cc1`, in that order: 0.137% and -9.41%.
Turning to `Cc1cc(C(=O)NCC(C)N2CCc3ccccc32)no1` (stereo not given), the Percent Effect is -0.278% in test [1] and -26.5% in test [2].
Consider `c1cc(CNCc2ccc3c(c2)CCO3)cc(N2CCOCC2)n1`, for which the Percent Effect is -4.98% in test [1] and -32.6% in test [2].
With `CCc1ccc(NS(=O)(=O)CC2=NC(=O)n3cccc3C2=O)cc1`, the Percent Effect in test [1] was 0.755%; in test [2] it was -77.4%.
Consider `O=C(C1CCS(=O)(=O)C1)N1CCN(c2cnccn2)CC1` (stereo not given), for which the Percent Effect came to 0.204% in test [1] and 25.5% in test [2].
With `Cc1cccnc1C(=O)N1CCCC(c2[nH]ncc2S(C)(=O)=O)C1` (stereo not given), the Percent Effect in test [1] came to 3.25%; in test [2] it was 15.7%.
For `O=S(=O)(C1CC1)N1CCO[C@H]2[C@H](OCCN3CCCC3)CC[C@@H]21`, in that order: 2.59% and -32.7%.
Taken in the same sequence, the figures for `O=C(NCCc1coc(-c2ccc(F)cc2)n1)NC1CCC(O)CC1` (stereo not given) were -3.81% and -24.9%.
For `O=C(NCc1cnc2n1CCN(c1ncc(F)cn1)CC2)C1CCC1`, in that order: -2.16% and 3.59%.
For `CCn1cc(NC(=O)NCC2(N3CCOCC3)CCSC2)cn1` (stereo not given), the Percent Effect in test [1] is 1.79%; in test [2], -20%.
Taken in the same sequence, the figures for `Cc1ccccc1CN(C)Cc1nc2c(cnn2C)c(=O)[nH]1` were 0.633% and -4.87%.
For `NC(=O)Cn1cc(NC(=O)N2CCCC2)cn1`, in that order: -2.12% and -31.6%.
For `COc1ccc(C2=CCN(C(=O)C3CCN(C)C(=O)C3)CC2)cc1` (stereo not given), in that order: 3.17% and 27.5%.
As for `Cc1cnn(C2CCCN(C(=O)c3ccn(C)c(=O)c3)C2)c1` (stereo not given), the Percent Effect in test [1] was -2.74%; in test [2], 22%.
For `Cc1cccc2nc(C(=O)N3CCC(Nc4cccnn4)CC3)cn12`, in that order: -1.93% and 8.8%.
In the case of `O=C(NCCN1CCCCC1)c1nc2ccccc2c(=O)[nH]1`, the Percent Effect in test [1] was -1.02%; in test [2], -53.5%.
For `O=C(NCc1nn(-c2ccccc2)c2c1CCC2)N1CCSCC1`, in that order: -2.32% and 34%.
Taken in the same sequence, the figures for `Fc1cccc(N2CCCC3(CN(Cc4ccncc4)CCO3)C2)c1` (stereo not given) were 5.63% and -4.22%.
With `COCC(=O)N1CC[C@@H]2O[C@H](COCc3ccncc3)CC[C@@H]21`, the Percent Effect in test [1] was 4.14%; in test [2] it was -2.38%.
Taken in the same sequence, the figures for `COc1cccn(CC(=O)N(C)CCOc2cc(C)cc(C)c2)c1=O` were 38.9% and -20.3%.
Take `COc1nn(C)cc1C(=O)N1CCC(c2nnc(C3CC3)o2)CC1`: the figures for the Percent Effect in test [1] and in test [2] were -1.47% and -8.92%, respectively.
For `COc1cccc(CN2CCN(C(=O)CN3CCOCC3)CC2)n1`, in that order: -3.48% and -2.5%.
For `CCn1cc(CN2CCCC(c3[nH]ncc3S(C)(=O)=O)C2)cn1` (stereo not given), in that order: -1.6% and -18.8%.
For `O=C(NCC1CC1)C1=NOC2(CCN(S(=O)(=O)c3cccs3)C2)C1` (stereo not given), in that order: 2.15% and -4.25%.
Consider `Cn1c(C2CC2)nc2c1CCN(CCS(=O)(=O)c1ccccc1)C2`, for which the Percent Effect in test [1] is -5.83%; in test [2], 6.27%.
For `Cn1ccnc1CN1CCOCC(Cc2ccccn2)C1` (stereo not given), the results for the Percent Effect in test [1] and in test [2] were -1.22% and 17.1%, respectively.
For the compound `O=C(C1CCC1)N1CCC2(COCc3cnc(N4CCOCC4)nc32)C1` (stereo not given), the results for the Percent Effect in test [1] and in test [2] were 2.45% and -34.1%, respectively.
Taken in the same sequence, the figures for `Cc1cn(CC(=O)NC2CCN(C(=O)C3CC3)CC2)c2ccccc12` were 2.13% and 6.97%.
Taken in the same sequence, the figures for `O=C1COC2(CCN(CC3CC3)CC2)CN1c1ccccc1` were -0.547% and 5.01%.
Regarding `CCN1CCN(c2ncc(-c3cc(C)no3)c(-c3ccoc3C)n2)CC1`, the values for the Percent Effect in test [1] and in test [2] were 0.313% and -6.58%, respectively.
Taken in the same sequence, the figures for `O=C(C1CCOCC1)N1CCO[C@H]2[C@@H](OCc3ccncc3)CC[C@@H]21` were -4.8% and 22.7%.
Taken in the same sequence, the figures for `Cc1cnn(C2CCCN(C(=O)c3cc(C4CC4)on3)C2)c1` (stereo not given) were -1.95% and 14.5%.
For `COC(=O)COc1nc(CC(C)C)c2c(c1C#N)CCCC2`, in that order: -0.893% and -1.99%.
With `O=C1COc2cc(C(=O)NS(=O)(=O)c3ccccc3F)ccc2N1`, the Percent Effect is -0.702% in test [1] and 0.482% in test [2].
For `Cc1ccc(NC2CCN(C(=O)CCc3ccco3)CC2)nn1`, in that order: 0.0874% and 19.2%.
For `COCCN1CCc2cc(C(=O)N(C)C)c(NCC3CC3)nc2CC1`, in that order: 0.183% and 0.232%.
For `O=C([C@H]1COC[C@H]2CN(C3CCCC3)C[C@H]21)N1CCCCO1`, in that order: 5.94% and -2.98%.
Take `CCC(=O)NCCc1cc(N2CCN(C(C)=O)CC2)nc(C2CC2)n1`: the Percent Effect in test [1] is -0.432%; in test [2], -2.36%.
Taken in the same sequence, the figures for `Cc1nc(C)n(CC2CN(Cc3cccc(C#N)c3)CCO2)n1` (stereo not given) were 3.11% and 20.9%.
Taken in the same sequence, the figures for `CCc1nccn1C1CCCN(C(=O)c2cnn(C)c2C2CC2)C1` (stereo not given) were -4.23% and 21.1%.
Regarding `O=C(CCc1nccs1)N1CCCC(N2CCNC2=O)C1` (stereo not given), the Percent Effect in test [1] was 6.01%; in test [2], -8.24%.
With `NC(=O)Nc1cccc(Oc2ccccn2)c1`, the figures for the Percent Effect in test [1] and in test [2] were -2.58% and -11.9%, respectively.
Turning to `CCS(=O)(=O)N1C[C@@H](OCc2cccnc2)[C@H]2OCCC[C@H]21`, the Percent Effect in test [1] turned out to be 3.4%; in test [2] it was 5.21%.
For `CC(NCc1cccnc1)c1ccc(OCC(=O)NC2CC2)cc1` (stereo not given), in that order: 4.26% and -1.84%.
Taken in the same sequence, the figures for `Cc1occc1C(=O)N1CCC2(CCC(=O)N(CC(N)=O)C2)CC1` were -2.4% and -17.1%.
For `CS(=O)(=O)N1CCc2c(cccc2NC(=O)CC(F)(F)F)C1`, in that order: 5.45% and 2.18%.
